Screens (PubChem)
MITF TRPM1 HTS – activators of MITF-driven TRPM1 promoter reporter, primary screen, cell-based, SK-MEL-5, luciferase, single point. SK-MEL-5 TRPM1-promoter luciferase, 24 h; % of positive control, neutral wells = 0. AID 588334, 2011. activation, % at 12.5 µM. 300,000 tested, 0.75% active;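 active = mean activation of at least 80% with every replicate also reaching 80%; inconclusive = mean reaches 80% but some replicate falls short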;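 note: 0% = neutral control wells and 100% = parthenolide positive control wells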
esBAF inh – Bmi1 luciferase reporter increase in mESCs, primary screen, esBAF inhibitor project, mouse ES cells, Bmi1 luciferase knock-in, single point | reporter increase, % at 12.5 µM | 350,000 tested, 2% active | 24 h; 100% = twice the neutral-well signal | AID 602393, 2012; in the data active = activation above about 40%; inconclusive = no clear call, values can overlap the other calls;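 note: 0% = median of the plate's neutral control wells and 100% = double that signal; a rise in the Bmi1 reporter signal indicates esBAF inhibition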
AHR act – AHR activators, primary screen, cell-based, luminescence, luciferase reporter, human; AID 2796, 2010; 320,000 tested, 2.5% active; activation, % at 5 µM; AHR-responsive luciferase reporter cells; in the data active = activation above about 47%;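 note: 0% = vehicle wells and 100% = reference agonist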
Wnt act – Wnt/beta-catenin pathway activators, primary screen, cell-based, plate reader, single point. Wnt/beta-catenin reporter cell assay, activator. activation, % at 9.35 µM. 300,000 tested, 1.2% active; in the data active = activation above about 30%, passing the limit was not always enough; inconclusive = no clear call, values can overlap the other calls;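 note: 0% = neutral control wells and 100% = positive control wells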
FXN GAA850 act – FXN promoter activators, primary screen, cell-based, luciferase luminescence, HEK293 lucGAA850; HEK293 lucGAA850 FXN promoter luciferase reporter, 24 h; percent of 10 µM SAHA response; 360,000 tested, 0.56% active; activation, % at 6 µM; AID 540364, 2011;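 active = activation above the average of all compounds screened plus 3 SD, cutoff fixed separately per campaign, cut at about 7.5% in these data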;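 note: 0% = DMSO wells and 100% = 10 µM SAHA wells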
Starred values were filed as active, the others as inactive; u = inconclusive; x = no result shown. Only some compounds are listed: those with a hit (about 4.2% of all), similar ones and a draw of the others.

SMILES	MITF TRPM1 HTS	esBAF inh	AHR act	Wnt act	FXN GAA850 act
Cc1cc(C)nc(N/N=C/c2sccc2C)n1	35	x	4	4	4
COc1ccc(-c2csc(C(O)c3ccc(OC)cc3)n2)cc1 (stereo not given)	x	6	x	1	0
COC(=O)c1ccc(NC(=O)Cc2ccccc2)cc1	x	x	-1	39*	4
O=C(O)C(=O)/C(=C\c1ccc(Cl)cc1)c1ccc2ccccc2n1	45	32	65*	9	2
Cc1[nH]c2ccccc2c1-c1csc(NC(=O)CSCC(=O)O)n1	0	-7	18	2	-1
CNc1sc(C(=O)c2ccc(F)cc2)c(N)c1-c1nc2ccccc2s1	7	24	32	-1	3
COc1ccc(N(C(=O)Cn2cnc3ccccc32)C(C(=O)NC2CCCCC2)c2ccccc2)cc1 (stereo not given)	4	-3	-1	56*	-2
CCNC(=O)[C@@H]1[C@@H](CO)[C@@H]2Cn3c(ccc(C4=CCCCC4)c3=O)[C@H]1N2Cc1cocn1	x	3	x	x	x
O=C(Nc1ccc2c(c1)OCCO2)C1CCCN(S(=O)(=O)c2cccs2)C1 (stereo not given)	-8	48*	12	x	-2
CCC(=O)N[C@@H]1C=C[C@@H](CC(=O)NCc2cc(F)cc(F)c2)O[C@@H]1CO	x	-5	x	x	x
O=C(Nc1ccc(Cl)cn1)Nc1ccc(Cl)cn1	25	x	14	22	1
Clc1cccc(N/N=C/c2ccncc2)c1	101*	x	9	9	1
O=C(C[C@H]1CC[C@H]2[C@@H](COC[C@H](O)CN2C(=O)Nc2ccc(Cl)c(Cl)c2)O1)NCc1ccncc1	x	2	x	x	x
Cc1cc(=O)oc2cc(NS(=O)(=O)c3ccccc3)ccc12	x	x	2	52*	1
Cc1ccc(/C=C/C(=O)N2CCCC(C)C2)cc1 (stereo not given)	88*	x	1	-2	2
CCc1ccc(NC(=O)NC2CCCCCCC2)cc1	95*	58*	x	19	4
CN(C)c1cccc(O)c1	0	6	4	8	0
Cc1ccc2nc(=O)c(NNc3ccccc3)cnc2c1	72	x	45	u	4
COc1ccc(C#Cc2cnc3c(c2)C(=O)N([C@@H](C)CO)C[C@@H](C)[C@H](CN(C)C(=O)c2ccccc2F)O3)cc1	x	5	x	x	x
COc1ccc(C(=O)O/N=C(\N)c2ccccc2)cc1OC	49	u	14	56*	5
COc1cccc(NC(=O)Nc2ccc(C)c(Cl)c2)c1	u	55*	3	12	6
COc1cc(/C=N/NC(=O)c2cccc([N+](=O)[O-])c2)ccc1OCc1ccccc1	u	43*	4	11	2
COc1cccc(CNC(=O)C(Cc2ccccc2)n2cccc2)c1 (stereo not given)	13	x	3	44*	1
C[C@@H]1CN([C@@H](C)CO)C(=O)c2cc(-c3ccc(F)cc3)cnc2O[C@H]1CN(C)CC1CCCC1	x	-7	x	x	x
CCCNC(=O)N1[C@@H]2c3ccc(-c4cccc(OC)c4)c(=O)n3C[C@H]1[C@H](CO)[C@H]2C(=O)NC1CCC1	x	1	x	x	x
SMILES	MITF TRPM1 HTS	esBAF inh	AHR act	Wnt act	FXN GAA850 act
c1coc(-c2nc3ccccc3s2)c1	42	x	x	3	2
Nc1ccc2ccccc2c1N=Nc1ccccc1	-11	43*	x	15	2
COCC#Cc1cnc2c(c1)C(=O)N([C@H](C)CO)C[C@H](C)[C@@H](CN(C)C(=O)C1CCCCC1)O2	x	3	x	x	x
NC(=O)N/N=C(/CCCCCC/C(=N\NC(N)=O)c1ccccc1)c1ccccc1	x	x	1	37*	0
CC(=O)N(C)c1ccc(N=NC2C(=O)N(C(N)=S)N=C2C)cc1 (stereo not given)	29	2	1	52*	2
Cc1cc(C)cc(NC(=O)Nc2ccc3c(c2)C(=O)N(C)[C@@H]2CC[C@H](CC(=O)O)O[C@@H]2CO3)c1	x	0	x	x	x
CN1C(=O)CSc2ccc(NC(=O)Nc3ccccn3)cc21	143*	x	-2	1	3
COC(=O)C1=CN(c2ccc(OC)cc2)C=C(C(=O)OC)C1c1cccc(F)c1	x	-6	1	-3	2
O=C(C[C@@H]1C[C@@H]2c3cc(NC(=O)NC4CCCC4)ccc3O[C@@H]2[C@@H](CO)O1)NCc1ccc(-c2ccccc2)cc1	x	1	x	x	x
COc1ccc(CN2C[C@@H](C)[C@H](OC)CN(C)C(=O)c3ccc(NC(=O)c4nc5ccccc5s4)cc3OC[C@H]2C)cc1	x	64*	x	x	x
CCOC(=O)c1sc(NC(=O)Cc2ccc(F)cc2)nc1C	-3	x	3	0	0
